This passage reports INHIBITION results from ChEMBL document CHEMBL4513216, “Probing the Open Global Health Chemical Diversity Library for Multistage-Active Starting Points for Next-Generation Antimalarials” (ACS Infect Dis, 2020).

The structures appear in SMILES notation. Screen size: about 69,000 compounds; about 8,600 (12%) showed an effect of 50% or more. This excerpt belongs to a sample that is enriched for strong results.

The subject of the test is Plasmodium berghei. In words: Screen against P. berghei liver stage (PbLuc), transformed with Luciferase, at 10uM. It is filed as functional, HepG2. As to conditions: tested at 10 uM.
For the compound `Cc1nccn1C1CCCN(C(=O)c2ccc3cc[nH]c3c2)C1` (stereo unspecified), the INHIBITION turned out to be 4.52%. As for `Cc1nc(CN2CCOC(Cn3cccn3)C2)nc2ccccc12` (stereo unspecified), the figure is -31.8%; as for `CC(C(N)=O)N(C)CCCc1cc(-c2ccc(F)cc2)n(C)n1` (stereo unspecified), -52.5%; as for `Cc1ccc(N2C[C@@H]3OCCN(CC4CC4)[C@@H]3C2)nn1`, 35.5%. As for `CO[C@H]1CN(C(=O)OC(C)(C)C)CC1NCc1cccn1C` (stereo partly specified), the figure is 54.5%. As for `Cc1ncc(C)c(N2CCC(Cc3ccc(Cl)cc3)(C(=O)O)CC2)n1`, the figure is 12.7%. Regarding `CN(CC(F)(F)F)C(=O)CNC(=O)N1CCC(N2CCCC2)C1` (stereo unspecified), the INHIBITION turned out to be 30.9%. As for `Cc1nc2ccccc2nc1NCc1nnc2n1CCC2`, the figure is 52.9%. As for `COC[C@@H]1CCC[C@@]12CN(C(=O)N1CCCC1)CCO2`, the figure is 52.1%; as for `Cc1cc(N)n(-c2ccc3nnc(C)n3n2)n1`, 37.5%. As for `O=C(C1CC1)N1CCCN(c2ncnc3c2CCNCC3)CC1`, the figure is -20.6%. `N#Cc1cccc(N2CCCC(CO)(CCOc3ccccc3)C2)n1` (stereo unspecified): the INHIBITION is on record as 25.7%. As for `Cc1nc(C2CCCNC2)cc(N(Cc2c(C)nn(C)c2C)C2CC2)n1` (stereo unspecified), the figure is -21.5%; as for `COC1CN(C(=O)OCC(C)C)CCC(=O)N(C)c2ccccc21` (stereo unspecified), 52.5%; as for `CCOCC(O)CN1CCN(C(=O)C2CCC2)CC1` (stereo unspecified), -14.6%. For `CCn1ccnc1CNC1CC(=O)N(CCc2cccc(Cl)c2)C1` (stereo unspecified), the INHIBITION was determined as -6.39%. For `O=C1CCC[C@]2(CN(S(=O)(=O)N3CCOCC3)C[C@H]2c2cccnc2)N1`, the INHIBITION was 41.5%. As for `CC(c1ccncn1)N(C)Cc1cc2cc3c(cc2[nH]c1=O)OCO3` (stereo unspecified), the figure is 58.7%. In the case of `O=C(CCN1CCCC(CC2CC2)(C(=O)O)C1)NC1CCCC1` (stereo unspecified), the INHIBITION is reported as 60.7%.

Turning to `CCc1nnc2n1CCN(Cc1ncc(-c3ccccc3)o1)C2`, the INHIBITION was found to be 9.665%. Turning to `C[C@H]1C[C@@H]2CCN(Cc3nccs3)C[C@H]2O1`, the INHIBITION is 20.1%. As for `O=C(c1cnc2ccccc2c1)N1CCC2(CCN2c2ncccn2)C1` (stereo unspecified), the figure is -78.5%; as for `COCC(=O)N1C[C@@H](c2cccc(OC)c2)[C@@]2(CCCCC(=O)N2)C1`, -4.87%; as for `Cc1cc(C)nc(CN2CCOC(c3ccc(Cl)cc3)C2)n1` (stereo unspecified), 41.5%. As for `Cc1nnc([C@@H]2CC[C@@H]3[C@@H](CCN3CC3CCOCC3)O2)o1`, the figure is -13.7%. As for `CCc1nnc2n1CCN(C(C(=O)NC1CC1)c1ccc(F)cc1)C2` (stereo unspecified), the figure is 2.61%; as for `Cc1nc(CCCNC(=O)Nc2cc(F)cc(F)c2)n[nH]1`, 55.5%. In the case of `CNC(=O)[C@@]12CCO[C@@H]1CCN(S(=O)(=O)c1ccccc1)C2`, the INHIBITION is on record as 42.7%. As for `CCOC(=O)CNC(=O)NCc1cccn1Cc1ccccc1`, the figure is 40.8%.

Take `CCOC1CCN(C(=O)NCc2ccc(C(=O)N(C)C(C)C)cc2)CC1`: the INHIBITION is 27.6%.

Turning to `O=C(NCc1cccnc1N1CCCCC1)c1cccs1`, the INHIBITION was determined as 7.12%.

Turning to `Cc1cc2c(=O)n(CC(=O)N3CCn4cccc4C3C(C)C)cnc2s1` (stereo unspecified), the INHIBITION is given as 3.4%. Take `CCc1c(C(=O)Nc2ccc(F)c(C(=O)NC)c2)cnn1CC(C)C`: the INHIBITION amounted to 30.9%. For the compound `COCCN1CCO[C@@H]2CN(C(=O)NCc3ccccc3)CC[C@@H]2C1`, the INHIBITION is given as 7.24%. As for `CC1c2ncc(CN3CCN(C)CC3)n2CCN1Cc1cnn(C)c1` (stereo unspecified), the figure is 33.2%; as for `C[C@@H]1CN(c2ccc(C#N)cn2)CC[C@@]1(O)C1CCOCC1`, 24.76%.

Take `COc1ccc2c(c1)OCC(Cc1ccc(N)cn1)C2` (stereo unspecified): the INHIBITION is -93%. As for `CC(=O)c1ccc(N2CCN(C(=O)NCc3cc[nH]n3)CC2)cc1`, the figure is 48.4%; as for `Cc1noc(C)c1CN1CCc2nn(C(C)C)c(=O)cc2C1`, 54.4%; as for `COCC(=O)N1CCC2(CC1)CN(c1ccsc1)C(=O)CO2`, 64.9%.

Regarding `Cc1ncsc1CN(C)C(=O)CC1CCOc2ccccc21` (stereo unspecified), the INHIBITION came out at -1.35%. As for `CC(=O)N1C[C@@H]2CN(S(=O)(=O)C3CC3)CCO[C@@H]2C1`, the figure is 6.79%; as for `Cc1nn(C)c(C)c1S(=O)(=O)N(C)Cc1nn(C)c(Cl)c1Cl`, 54.5%. As for `CC(C)CNC(=O)[C@H]1CCS(=O)(=O)[C@@H]2CN(CC(C)C)C[C@H]12`, the figure is 23.3%; as for `O=C(c1ccco1)N1CCc2onc(Cn3cccn3)c2C1`, 21.5%; as for `CN(C)C(=O)COC[C@@]12CCC[C@@H]1CN(C1CCCC1)C2`, -25.7%. For the compound `O=C(CC1CC1)N1C[C@H]2CCN[C@H]2C1`, the INHIBITION is 24.6%. As for `Cc1noc(C)c1CN1CCC2(CC1)CN(c1ccccn1)CCO2`, the figure is -40.4%. As for `COc1ccc(NC(=O)Cc2c(C)nn(C)c2C)cc1F`, the figure is 47.3%; as for `CNc1ncccc1CN1CCC1c1cc(N)nc(C)n1` (stereo unspecified), 10.9%; as for `CC(NC(=O)NCCCN(C)S(C)(=O)=O)c1cccnc1` (stereo unspecified), -9.37%. As for `O=C(CCc1cc2n(n1)CCCN(C(=O)[C@H]1CCCO1)C2)NC1CC1`, the figure is 33.4%. For the compound `CCN1CCc2[nH]cnc2C12CCN(C(=O)CCc1cccs1)CC2`, the INHIBITION is 26%. As for `O=C(NCCCN1CCOCC1)c1ccn(COc2ccc(F)cc2)n1`, the figure is -41.2%; as for `Cc1cccc(CN(Cc2ccccn2)S(=O)(=O)N(C)C)c1`, -1.38%. As for `CCn1c(CN2CCN(CCO)CC2)nc2c(F)cccc21`, the figure is 24.95%.
